Only some compounds are listed: those with a hit (about 7.5% of all), similar ones and a draw of the others.
Giardia FBPA inh = inhibitors of Giardia lamblia fructose-1,6-bisphosphate aldolase | Potency, µM (highest dose often 59.6 µM), most hits filed as inhibitors | 290,000 tested, 0.71% active | purified Giardia FBPA | A8B2U2 | AID 2451; note: nearly all actives have a fitted effect of over 55% in size
Target sequence (A8B2U2 whole entry, looked up): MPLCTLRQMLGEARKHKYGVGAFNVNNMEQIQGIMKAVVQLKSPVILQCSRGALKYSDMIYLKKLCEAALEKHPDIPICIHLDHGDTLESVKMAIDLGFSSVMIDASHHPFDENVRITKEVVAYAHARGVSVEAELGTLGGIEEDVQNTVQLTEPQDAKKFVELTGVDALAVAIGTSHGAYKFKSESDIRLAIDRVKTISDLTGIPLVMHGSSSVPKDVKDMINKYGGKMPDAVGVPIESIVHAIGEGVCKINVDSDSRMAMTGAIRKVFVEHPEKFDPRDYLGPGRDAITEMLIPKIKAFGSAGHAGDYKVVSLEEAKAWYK
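40 nM FBPA preincubated 10 min at RT with compound (up to 57.5 uM final), then substrate plus GAPDH/TPI/NAD/arsenate coupling and diaphorase/resazurin added. Fluorescence read after 20 min at RT, 525/598 nm.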
Vaccinia Venus = vaccinia inhibition (Venus reporter). Vaccinia virus Venus reporter expression, fluorescence. 330,000 tested, 0.46% active. Potency, µM (titrated, usually from 36.5 µM), hits mostly inhibitors; calls by dose curve; tested in A549 cells; note: nearly all actives have a fitted effect of over 30% in size
Vaccinia mCherry = vaccinia inhibition (mCherry reporter); Vaccinia virus mCherry reporter infection, fluorescence; Potency, µM (highest dose often 36.5 µM), most hits filed as inhibitors; 310,000 tested, 0.63% active; AID 720579; calls by dose curve; tested in A549 cells; note: nearly all actives have a fitted effect of over 35% in size
HCV inh = HCV inhibition; Huh7.5.1 HCVcc-Cre infection, luciferase reporter, 44 h; Potency, µM (series often up to 41.8 µM), usual class: inhibitors; 340,000 tested, 3.4% active; AID 651820
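Reporter virus HCVcc-Cre (~0.5 moi) infects cells exposed to compound; seeding density 1,000 cells/well with 4 h settling beforehand. Luminescence, 15 sec read, taken 44 h post-infection following a 15 min RT substrate incubation.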
FMDV inh = foot and mouth disease virus antiviral activity | FMDV antiviral cell-based qHTS | Potency, µM (highest dose often 57.9 µM), actives largely listed as inhibitors | 410,000 tested, 1.2% active | AID 1159524; calls by dose curve; tested in HEK293T cells; note: read-out not given here; nearly all actives have a fitted effect of over 45% in size
HCMV inh = blocks human cytomegalovirus replication. HFF cells, HCMV-luciferase reporter, 72 h; hits give low values. activity change, negative = inhibition, % at 57.5 µM. 410,000 tested, 4.5% active. AID 1259415; in the data active = activity change below about -60%; inconclusive = no clear call, values can overlap the other calls; inactive = above about -39%
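Inhibition of viral replication was scored as loss of reporter luminescence in HFFs infected with HCMV-luciferase (MOI 1 PFU/cell) for 72 h; compounds tested at 2 doses, normalized to buffer and Salinomycin controls.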
Of the large screens only hits and unclear results are named; the others gave an inactive call. Unless noted, calls come from the whole dose curve; as a rule, active = well fitted curve in the direction sought with a large enough effect; inconclusive = small, poorly fitted or top-dose-only effect, or another doubt; inactive = no such curve, though single readings can be large; an effect the other way counts as inactive or inconclusive.

CCC1CN(C(=O)N2CCC(C(=O)NCc3ccccc3OC)CC2)c2cc(C)ccc2O1 (centres undefined)	HCV inh inconclusive (no result: Giardia FBPA inh, Vaccinia Venus, Vaccinia mCherry)
Cc1ccc(NC(=O)CCNC(=O)c2ccc([N+](=O)[O-])cc2)cc1S(=O)(=O)N(C)C	HCV inh inconclusive, FMDV inh 28µM, HCMV inh inconclusive
CCCCCCN1C[C@@H](n2cc(COC(=O)c3ccccc3)nn2)[C@H](O)C[C@@H]1c1ccc(Cl)cc1	HCMV inh -101 (no result: Giardia FBPA inh, HCV inh)
O=C(NNC(=O)c1ccccc1Br)c1ccncc1	HCMV inh -65 (no result: Vaccinia Venus, Vaccinia mCherry)
COc1cccc(/C=C2\SC(=S)N(CCCC(=O)N(CCO)c3ccccc3)C2=O)c1	HCV inh inconclusive, HCMV inh -97 (no result: Giardia FBPA inh, Vaccinia Venus, Vaccinia mCherry)
N#C[C@@H](c1ccccc1)C1CCN(S(=O)(=O)CCCCl)CC1	none (no result: Giardia FBPA inh, Vaccinia Venus, Vaccinia mCherry, HCV inh, FMDV inh)
COc1cc2c(c(OC)c1OC)-c1ccc(OC)c(=O)cc1[C@@H](N(C)CC#CCO)CC2	Vaccinia Venus inconclusive, HCMV inh inconclusive
Cc1ccc(N2CCN(CC(O)COc3cccc(C)c3)CC2)cc1 (centres undefined)	HCMV inh -62
Cc1cccn2c(Nc3ccc4c(c3)OCCO4)c(-c3ccc(Br)o3)nc12	none (no result: Giardia FBPA inh, HCV inh)
COc1cccc(C(C(=O)NC(C)(C)C)N(Cc2ccc(C)cc2)C(=O)CCC(=O)Nc2cc(C)on2)c1OC (centres undefined)	HCV inh 11µM, FMDV inh inconclusive
CNC(=O)/C(C#N)=C\c1cc(C)n(-c2ccc(N3CCOCC3)cc2)c1C	none
CCCCCCN1C[C@@H](n2cc(COC(=O)c3ccccc3)nn2)[C@H](O)C[C@@H]1c1ccccc1	HCMV inh -103 (no result: Giardia FBPA inh, HCV inh)
COc1cc2c(c(OC)c1OC)-c1ccc(O)c(=O)cc1[C@H](N)CC2	none (no result: Vaccinia Venus, Vaccinia mCherry, HCV inh, FMDV inh, HCMV inh)
O=c1c2ccccc2oc2ccc(C#CC3(O)CCCCC3)cc12	HCV inh inconclusive, FMDV inh 32µM (no result: Giardia FBPA inh)
Cc1ncc2c(c1CNC(=O)c1ccc3c(c1)OCO3)CCN(C(=O)c1csc3c1CCCC3)C2	none (no result: Giardia FBPA inh, HCV inh, HCMV inh)
CSc1ccccc1NC(=O)COC(=O)Cn1cc(C(F)(F)F)ccc1=O	none (no result: Giardia FBPA inh, Vaccinia Venus, Vaccinia mCherry)
COC(=O)c1c(NC(=O)CSc2nccn2C)sc(C)c1C	HCV inh inconclusive (no result: Giardia FBPA inh)
CCOc1ccc(NC(=O)Nc2cc(OCC(F)(F)F)cc(OCC(F)(F)F)c2)cc1	HCV inh inconclusive
O=C(Nc1cccc(-c2cccc(F)c2)c1)C1CCN(CC2CCOC2)CC1 (centres undefined)	Vaccinia Venus inconclusive, Vaccinia mCherry inconclusive, HCV inh inconclusive (no result: Giardia FBPA inh)
COc1ccc(CCC(=O)Nc2ccc(C)c(S(=O)(=O)N(C)C)c2)cc1OC	HCV inh inconclusive, FMDV inh 10µM, HCMV inh -77
O=[N+]([O-])c1cccc(N2Cc3ccccc3C2)c1	none
N#Cc1ccc(-c2cccnc2)nc1SCc1ccc(Cl)c(Cl)c1	HCV inh 11µM (no result: Vaccinia Venus, Vaccinia mCherry)
CCN1C(=O)c2ccccc2Sc2ccc(NC(=O)Nc3ccc(C(C)=O)cc3)cc21	none (no result: Giardia FBPA inh, HCV inh)
O=C(NCc1ccco1)C(=O)NN=Cc1ccccc1O	none (no result: Giardia FBPA inh, Vaccinia Venus, Vaccinia mCherry, HCV inh, FMDV inh)
Cc1c(C)n(Cc2ccc(F)cc2)c2ccc(C(=O)Nc3ccc(Cl)cc3)cc12	none (no result: Giardia FBPA inh, HCV inh)
CCN1CCN(C(=S)c2ccc(Br)cc2)CC1	none (no result: Giardia FBPA inh, HCV inh)
Clc1ccc(Cn2ncc3c(N4CCCCC4)ncnc32)c(Cl)c1	FMDV inh 28µM (no result: Vaccinia mCherry)
Cc1cc(OCC(=O)Nc2ccccc2N2CCOCC2)c(C(C)C)cc1Cl	HCV inh inconclusive, FMDV inh inconclusive, HCMV inh -66 (no result: Giardia FBPA inh, Vaccinia Venus, Vaccinia mCherry)
Cc1cccc(OCC(=O)NNc2c3ccccc3nc3ccccc23)c1	HCV inh 1µM, FMDV inh inconclusive, HCMV inh -97 (no result: Vaccinia Venus, Vaccinia mCherry)
CC1CCN(c2ccc(-c3cccc(NS(=O)(=O)c4ccc(Cl)s4)c3)nn2)CC1	none (no result: Giardia FBPA inh, HCV inh)
Cc1cccc(NC(=O)C2CCN(S(=O)(=O)c3c(C)noc3/C=C/c3ccco3)CC2)n1	HCV inh inconclusive, HCMV inh -66
CC(C)N(C(=O)[C@H]1C[C@H](CC(=O)NCCCN(C)C)C(=O)N2CCc3c([nH]c4cc(-c5ccco5)ccc34)[C@]12C)C(C)C	Vaccinia Venus inconclusive, Vaccinia mCherry 10µM, HCV inh 8.9µM (no result: Giardia FBPA inh)
NC1(C#Cc2ccc3c(=O)c4ccccc4sc3c2)CCCCC1	none (no result: Giardia FBPA inh)
O=C(CCSc1nc(-c2ccco2)cc(C(F)(F)F)n1)NCc1ccccn1	HCV inh 11µM
COc1cc2c(c(OC)c1OC)-c1ccc(SC)c(=O)cc1C(NC(C)=O)CC2 (centres undefined)	Vaccinia Venus inconclusive, HCMV inh -93 (no result: Giardia FBPA inh)
N#Cc1nc(-c2ccc(OCc3ccccc3Cl)cc2)oc1N1CCCCCC1	none (no result: Giardia FBPA inh, HCV inh, FMDV inh, HCMV inh)
Cc1nc(SCC(=O)Nc2ccc(Br)cc2)[nH]c(=O)c1Cc1ccccc1	none (no result: Giardia FBPA inh, HCV inh)
CC(C)(C)OC(=O)C[C@H]1C/C=C\C[C@H](CC(=O)NCCO)C(=O)N2CCC[C@@H]2COC1=O	HCMV inh -60 (no result: Giardia FBPA inh)
COc1nc(N=C(N)N)nc2ccc(C)cc12	HCV inh inconclusive, HCMV inh -102 (no result: Vaccinia Venus, Vaccinia mCherry, FMDV inh)
Cc1ccc(C(=O)Nc2ccc3c(c2)N(C)C(=O)c2ccccc2S3)cc1F	Vaccinia Venus inconclusive, Vaccinia mCherry inconclusive, FMDV inh inconclusive, HCMV inh -91 (no result: Giardia FBPA inh, HCV inh)
CC1CCN(S(=O)(=O)c2cccc(C(=O)N(Cc3ccccc3)c3ccccn3)c2)CC1	HCMV inh -66
Cc1ccc(-n2ncc3c(N4CCC(Cc5ccccc5)CC4)ncnc32)cc1	HCMV inh inconclusive (no result: Giardia FBPA inh, HCV inh)
CC1CCCCC12NC(=O)N(CC(=O)OCc1ccccc1Cl)C2=O (centres undefined)	FMDV inh inconclusive (no result: Giardia FBPA inh)
O=C(Nc1ccc(Cl)c(S(=O)(=O)N2CCOCC2)c1)c1ccc2c(c1)OCO2	HCV inh 10µM, FMDV inh 32µM, HCMV inh inconclusive (no result: Giardia FBPA inh)
O=C(NC1CCCC1)C(c1ccc(F)cc1)N(Cc1ccc(F)cc1)C(=O)c1ccn[nH]1 (centres undefined)	none
Cc1cc(-c2ccc(C)c(S(=O)(=O)N(C)c3ccc(C)c(C)c3)c2)on1	FMDV inh 40µM (no result: Giardia FBPA inh, HCV inh)
Cc1ccc(CNC(=O)C2CCC(=O)N(CC3CCCCC3)C2)o1 (centres undefined)	none
CCN(CC)c1ccc2c(cc1=O)[C@@H](NC)CCc1cc(OC)c(OC)c(OC)c1-2	Vaccinia mCherry inconclusive, HCMV inh -92
Cc1ccccc1CSc1nnc([C@@H]2CCCN2)o1	none
COc1ccc(/C=N/NC(=O)c2c(C)nnn2-c2nonc2N)cc1OC	HCV inh inconclusive, HCMV inh inconclusive
CCCCN1C(=O)C(O)(CC(=O)c2ccco2)c2cc(Br)ccc21 (centres undefined)	HCMV inh -75
Cc1cccc(C)c1NC(=O)CN(C)C(=O)c1cccc(S(=O)(=O)N2CCN(c3ccc(F)cc3)CC2)c1	Vaccinia mCherry inconclusive, HCV inh inconclusive, FMDV inh inconclusive, HCMV inh -87 (no result: Giardia FBPA inh)
